PI5P4K alpha inh: PI5P4K alpha (human) kinase inhibition; actives 1.2% (n = 330,000); PI5P4Kalpha enzyme, ADP-Glo luminescence, 60 min; active compounds read low; max response, %; active means max response of -50% or lower; inconclusive means between -30% and -50%; inactive means -30% or higher; further: value at the top dose of about 77 µM; on the % scale 0 is the no-effect control and ±100 the full control effect
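Single end-point luminescence (ADP-Glo) quantified ADP from PI5P4Kalpha turnover; ATP 5 microM final, 1 h at RT, 0.1% CHAPS and 0.28 mM EGTA in HEPES pH 7.4.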
JMJD2A Tudor inh: inhibitors of human JMJD2A Tudor domain; O75164; AlphaScreen JMJD2A-Tudor / H3K4me3 peptide binding; Potency, µM (highest dose often 114 µM), for the others: at the highest dose activity change, negative = inhibition, usual class: inhibitors; actives 4.4% (n = 390,000); further: potency means the concentration at half of the fitted maximal effect; on the % scale 0 is the no-effect control and ±100 the full control effect; nearly all actives have a fitted effect of over 50% in size
BAZ2B inh: BAZ2B (human) inhibition | Q9UIF8 | AlphaScreen BAZ2B-H3K14Ac peptide displacement | Potency, µM (series often up to 114 µM), for the others: at the top dose activity change, negative = inhibition, hits mostly inhibitors | actives 4.4% (n = 360,000); further: potency means the concentration at half of the fitted maximal effect; on the % scale 0 is the no-effect control and ±100 the full control effect; nearly all actives have a fitted effect of over 60% in size
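Inhibition is scored as reduced AlphaScreen emission. The BAZ2B/b-H3(5-23)K14Ac complex (50 nM each) in PBS pH 7.4, 0.01% Tween-20 meets compound (up to 110 uM) for 30 min at RT before bead addition.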
PLK1 PBD block: inhibitors of human PLK1 polo-box domain binding; Plk1 PBD binding of FITC phosphopeptide, fluorescence polarization; Potency, µM, for the others: max response, negative = inhibition, actives largely listed as inhibitors; actives 2.8% (n = 360,000); AID 720504; further: potency means the concentration at half of the fitted maximal effect; series mostly up to about 57 µM; on the % scale 0 is the no-effect control and ±100 the full control effect; nearly all actives have a fitted effect of over 65% in size
Target sequence (P53350 whole entry, looked up, the tested form may be a part): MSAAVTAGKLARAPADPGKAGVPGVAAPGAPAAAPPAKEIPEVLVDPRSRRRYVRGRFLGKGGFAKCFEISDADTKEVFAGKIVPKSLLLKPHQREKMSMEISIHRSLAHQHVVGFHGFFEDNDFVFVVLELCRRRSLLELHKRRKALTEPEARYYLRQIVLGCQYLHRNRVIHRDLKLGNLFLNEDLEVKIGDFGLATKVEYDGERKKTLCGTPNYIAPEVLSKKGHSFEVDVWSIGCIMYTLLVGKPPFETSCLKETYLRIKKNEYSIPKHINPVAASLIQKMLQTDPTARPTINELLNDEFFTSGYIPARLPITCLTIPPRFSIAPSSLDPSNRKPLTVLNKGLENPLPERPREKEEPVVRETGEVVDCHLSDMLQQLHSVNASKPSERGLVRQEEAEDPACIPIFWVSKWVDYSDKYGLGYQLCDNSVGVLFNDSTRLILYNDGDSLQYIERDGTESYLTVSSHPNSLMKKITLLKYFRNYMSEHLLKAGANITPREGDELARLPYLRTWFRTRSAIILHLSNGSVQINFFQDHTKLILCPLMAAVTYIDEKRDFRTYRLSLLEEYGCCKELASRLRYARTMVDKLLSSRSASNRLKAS
G9a block: blocks human histone lysine methyltransferase G9a; Potency, µM (top dose mostly 102 µM), for the others: at the top dose activity, negative = inhibition, usual class: inhibitors; AID 504332; G9a H3K9 monomethylation, AlphaScreen, 2 h; actives 8.8% (n = 350,000); further: potency means the concentration at half of the fitted maximal effect; on the % scale 0 is the no-effect control and ±100 the full control effect; nearly all actives have a fitted effect of over 75% in size
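Chemiluminescent proximity detection of H3K9 monomethylation, read after 10 min bead incubation in the dark. Reaction: 20 nM G9a, 500 nM biotin-H3K9 peptide, 20 uM SAM cofactor, 2 h, room temperature, following 15 min enzyme-compound preincubation.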
HP1b binding inh: inhibitors of HP1-beta chromodomain binding to methylated histone tails. Potency, µM (titrated, usually from 114 µM), for inactives: at the highest dose activity change, negative = inhibition, hits mostly inhibitors. actives 0.56% (n = 390,000). AlphaScreen HP1-beta / biotin-H3K9me3 peptide binding. P83916. AID 540317; further: potency means the concentration at half of the fitted maximal effect; nearly all actives have a fitted effect of over 70% in size
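Compound inhibition of the preformed complex between 50 nM HP1-beta and 50 nM biotinylated H3K9me3 peptide was read by AlphaScreen. Buffer was PBS pH 7.4 with 0.01% Tween-20. Incubations ran 30 min at room temperature, with 10 ug/mL donor/acceptor beads.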
The depositor's hits bear a star; [ ] = dose if it differs, or a comment. Sampled rows, rich in hits. Any-hit rate of the full collection: about 12%. Unless noted, the call rests on the fitted dose curve; in most records, active means well fitted curve in the direction sought with a large enough effect; inconclusive means small, poorly fitted or top-dose-only effect, or another doubt; inactive means no such curve, though single readings can be large; an effect the other way counts as inactive or inconclusive.

For CCOC(=O)c1ccccc1NC(=O)N(C)CCc1c(C)nn(CC)c1C the results were JMJD2A Tudor inh -9.3%, BAZ2B inh -8.7%, G9a block -3.7%[12.7 µM] and HP1b binding inh 30.2%.
`N#Cc1cc2c(nc1SCc1ccccc1)CCCC2` gave PI5P4K alpha inh 25.1, JMJD2A Tudor inh -13.1%, BAZ2B inh 8.6%, PLK1 PBD block -8.2%, G9a block -17.9% and HP1b binding inh 12.9%.
For CCC(CC)=N/N=C/c1c(O)n(CC)c2cc(C3=NNC(=O)CC3)ccc12 the results were PI5P4K alpha inh -7.3, JMJD2A Tudor inh -21.7%, BAZ2B inh -27.7%, PLK1 PBD block 4.9%, G9a block 3.55µM* and HP1b binding inh 26.9%.
Screening COc1cccc(C(=O)Nc2nc3nc(C)c(Cc4ccccc4)c(=O)n3[nH]2)c1 returned JMJD2A Tudor inh -28.3%, BAZ2B inh -37.9%, G9a block inconclusive and HP1b binding inh 38.1%.
Cc1nc2ccccn2c1C(=O)N/N=C/c1ccc([N+](=O)[O-])o1 was read as PI5P4K alpha inh -55.8*, JMJD2A Tudor inh 39.8µM*, BAZ2B inh 44.7µM*, PLK1 PBD block -28.4%, G9a block 50.1µM* and HP1b binding inh inconclusive.
For CN(C(=O)c1ccc(N2CCCCC2)c([N+](=O)[O-])c1)C1(C)CCS(=O)(=O)C1 (stereo not drawn) the results were PI5P4K alpha inh 2.0, JMJD2A Tudor inh -15.8%, BAZ2B inh inconclusive, PLK1 PBD block -4.4%, G9a block 0.4%[12.7 µM] and HP1b binding inh -5.6%.
`CCN(CC)CCn1c2c(c(SCC(=O)Nc3cccc4ccccc34)nc1=O)CCC2` gave PI5P4K alpha inh 7.0, JMJD2A Tudor inh -12.2%, BAZ2B inh 1.7%, PLK1 PBD block -9.5%, G9a block inconclusive and HP1b binding inh 4.2%.
`COc1ccc2c(c1)C(C)=CC(C)(C)N2S(=O)(=O)c1ccc(C)cc1` gave PI5P4K alpha inh 1.7, JMJD2A Tudor inh -12.8%[57.1 µM], BAZ2B inh -20.4%, PLK1 PBD block inconclusive, G9a block 86.8% and HP1b binding inh 9.3%.
For Cc1ccccc1OCc1nc2ccc(S(=O)(=O)N3CCOCC3)cc2[nH]1 the results were JMJD2A Tudor inh inconclusive, BAZ2B inh inconclusive, PLK1 PBD block 9.47µM*, G9a block 3.55µM* and HP1b binding inh -43.1%.
`COc1ccccc1N1CCN(C(=O)c2cnc(N3CCCCC3)c3ccccc23)CC1` gave JMJD2A Tudor inh -19.7%, BAZ2B inh -11.8%, G9a block 6.4%[59 µM] and HP1b binding inh 7.5%[57 µM].
`O=C(c1ccccc1)N1N=C(c2ccccc2O)CC1c1ccccc1` (stereo not drawn) gave PI5P4K alpha inh 10.5, JMJD2A Tudor inh -11.2%, BAZ2B inh -0.3%, PLK1 PBD block -0.8%, G9a block -1.5%[2.33 µM] and HP1b binding inh 36.2%.
`O=C(NCc1n[nH]c(=S)n1-c1ccc(F)cc1)c1ccc(S(=O)(=O)N2CCCC2)cc1` gave JMJD2A Tudor inh 28.2µM*, BAZ2B inh -3.3%, PLK1 PBD block -5.2%, G9a block inconclusive and HP1b binding inh 18.7%.
For CCCc1c2c(cc3c(=O)cc(C(=O)OCC)oc13)CCCC2 the results were PI5P4K alpha inh -8.8, JMJD2A Tudor inh inconclusive, BAZ2B inh 15.1%, PLK1 PBD block 21.2µM*, G9a block 41.5% and HP1b binding inh 28.6%.
Screening COc1cc(/C=C2/S/C(=N/S(=O)(=O)Cc3ccccc3)NC2=O)c([N+](=O)[O-])cc1OC returned PI5P4K alpha inh inconclusive, JMJD2A Tudor inh -25.0%, BAZ2B inh inconclusive, PLK1 PBD block 23.8µM*, G9a block -33.0% and HP1b binding inh 27.8%.
Screening CC1=C(/C=C/C(C)=C/C=C/C(C)=C/C(=O)Oc2c(C)c(C)c3c(c2C)CC[C@@](C)(CCC[C@H](C)CCC[C@H](C)CCCC(C)C)O3)C(C)(C)CCC1 returned G9a block -9.0%[12.7 µM].
Screening CCC(NC(=O)Nc1ccc(OC)c(OC)c1)c1c(-n2cccc2)sc2c1CCN(C)C2 (stereo not drawn) returned JMJD2A Tudor inh inconclusive, BAZ2B inh 50.1µM*, G9a block inconclusive and HP1b binding inh inconclusive.
COc1cc(/C=N/Nc2ccc(C(=O)O)cc2)ccc1O was read as PI5P4K alpha inh -19.3, JMJD2A Tudor inh inconclusive, BAZ2B inh 50.1µM*, PLK1 PBD block -25.8%, G9a block inconclusive and HP1b binding inh 50.1µM*.
`NC(=O)CSc1nnc(-c2ccco2)n1N` gave JMJD2A Tudor inh 4.9%, BAZ2B inh 2.5%, PLK1 PBD block -1.0%, G9a block 7.8% and HP1b binding inh 49.6%.
COc1ccc(S(=O)(=O)N[C@@H](CSCc2ccccc2)C(=O)O)cc1 was read as PI5P4K alpha inh 5.6, JMJD2A Tudor inh -17.2%, BAZ2B inh inconclusive, PLK1 PBD block -3.0%, G9a block 50.1µM* and HP1b binding inh 18.4%.
For O=C(NC1CCCCCC1)C(=S)N1CCCC1 the results were PI5P4K alpha inh -6.7, JMJD2A Tudor inh -13.7%, BAZ2B inh 5.5%, PLK1 PBD block -6.8% and HP1b binding inh 30.8%.
Screening Cc1ccc(NC(=O)CCS(=O)(=O)c2ccc3c(c2)NC(=O)C(C)S3)cc1Cl (stereo not drawn) returned PI5P4K alpha inh 1.4, JMJD2A Tudor inh -8.3%, BAZ2B inh -19.4%[57.1 µM], PLK1 PBD block -4.8%, G9a block -9.2% and HP1b binding inh 26.9%.
Screening Cc1c(NC(=O)Nc2ccc([N+](=O)[O-])cc2)c(=O)n(-c2ccccc2)n1C returned PI5P4K alpha inh inconclusive, JMJD2A Tudor inh 15.8µM*, BAZ2B inh -3.2%, PLK1 PBD block 9.47µM*, G9a block 18.0% and HP1b binding inh 12.6%.
Cc1ccc(C)c(N2CN(Cc3ccco3)CNC2=S)c1 was read as PI5P4K alpha inh 1.1, JMJD2A Tudor inh -24.5%, BAZ2B inh 2.6%, PLK1 PBD block 0.0%, G9a block 18.2%[59 µM] and HP1b binding inh 9.3%.
For CCN1CCN(Cc2nc3cc(NC(=O)c4cc(OC)c(OC)c(OC)c4)ccc3n2CC)CC1 the results were JMJD2A Tudor inh -15.6%, BAZ2B inh -7.7%, G9a block inconclusive and HP1b binding inh 4.9%.
For CC1(C)CC(=O)C(C=Nc2ccc(O)c(N=CC3=C(O)CC(C)(C)CC3=O)c2)=C(O)C1 the results were PI5P4K alpha inh -7.2, JMJD2A Tudor inh -27.1%, BAZ2B inh -14.2%, PLK1 PBD block 2.4%, G9a block 20µM* and HP1b binding inh 43.1%.
For COc1cccc(Cn2c(CNC(=O)CCc3ccccc3)nc3cccnc32)c1 the results were JMJD2A Tudor inh -16.8%, BAZ2B inh 2.1%, G9a block 20.2%[59 µM] and HP1b binding inh 14.1%[57 µM].
COC(=O)c1ccc2nc(C3CCCCC3)c(Cc3ccccc3C(F)(F)F)n2c1 was read as PI5P4K alpha inh 2.8 and PLK1 PBD block 3.4%.
`Cc1cc(C)cc(N=Cc2c(O)c3ccccc3oc2=O)c1` gave PI5P4K alpha inh 2.2, JMJD2A Tudor inh -17.5%, BAZ2B inh -3.9%, PLK1 PBD block -7.6%, G9a block 9.6% and HP1b binding inh 34.0%.

Assay outcomes deposited in PubChem by National Center for Advancing Translational Sciences (NCATS).
